Assay results from PubChem BioAssay (Tox21).
Records with an inconclusive call do not appear. The source made the active and inactive calls. Unless noted, calls follow the shape of the full dose curve.

Key:
[1] = Nuclear factor erythroid 2-related factor 2/antioxidant responsive element (Nrf2/ARE) small molecule agonists: qHTS cell viability counter screen in human keratinocytes (AID 1919968; active = well fitted curve in the direction sought with a large enough effect in the repeat runs; an effect the other way counts as inactive or inconclusive; also: nearly all actives have a fitted effect of over 55% in size; also: potency is read from the fitted curve at half-maximal effect)
In short: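 Measured as CellTiter-Fluor fluorescence, this readout tracks cytotoxicity in the same wells as the ARE-luciferase screen. HaCaT reporter cells (1,500/well) received compounds after a 5 h pre-incubation and were exposed for 23 h.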

[2] = Nuclear factor erythroid 2-related factor 2/antioxidant responsive element (Nrf2/ARE) small molecule agonists: luciferase reporter gene qHTS assay in human keratinocytes (AID 1919969); also: nearly all actives have a fitted effect of over 35% in size; also: potency is read from the fitted curve at half-maximal effect
[3] = target: Gonadotropin-releasing hormone receptor (Homo sapiens) (UniProt P30968); assay: Human gonadotropin-releasing hormone receptor (GnRHR) small molecule agonists, calcium flux assay in GnRHR-HEK293 cells (AID 1920063); also: nearly all actives have a fitted effect of over 35% in size
In short: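 Fluorescence kinetics (480 nm excitation, 540 nm emission; 3 min, 1 s steps) report calcium mobilisation in human GnRHR-HEK293 cells in agonist mode. Dye incubation: 1 h, 37 C.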

[4] = target: KiSS-1 receptor (Homo sapiens) (UniProt Q969F8); assay: Human kisspeptin (KISS1R) small molecule agonists, calcium flux assay in KISS1R-HEK293 cells (AID 1920064; active = well fitted curve in the direction sought with a large enough effect in the repeat runs; an effect the other way counts as inactive or inconclusive)
In short: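 Measures KISS1R agonism through calcium-sensitive dye fluorescence in stably transfected HEK293 cells, read for 3 min after pin-tool compound delivery; 15-point titrations in triplicate.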

[5] = G protein-coupled receptor (GPCR) small molecule agonists, calcium flux assay: HEK293 wild type cell line counter screen (AID 1920065)
In short: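 Readout: fluorescence at 480 nm excitation/540 nm emission, sampled at 1 s intervals for 3 min. Cells had been cultured 18 h, then dye-loaded 1 h at 37 C before compound or ATP addition.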

[6] = p53 small molecule agonists, cell-based qHTS assay with human liver microsomes: qHTS cell viability counter screen (AID 1963579); also: nearly all actives have a fitted effect of over 45% in size
In short: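 Metabolically activated exposure: compounds, human liver microsomes and NADPH (0.5 mg/mL final apiece) were added to p53RE-bla cells seeded 5 h earlier, left 16 h at 37 C, and then assessed for viability by CellTiter-Glo luminescence.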

[7] = p53 small molecule agonists, cell-based qHTS assay with rat liver microsomes: qHTS cell viability counter screen (AID 1963580); also: nearly all actives have a fitted effect of over 45% in size
In short: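 Viability is assessed in parallel with the p53 reporter read: HCT-116 p53RE-bla cells receive compounds plus rat microsomes and NADPH (0.5 mg/mL final apiece), incubate 16 h at 37 C, and then CellTiter-Glo luminescence is recorded.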

[8] = p53 small molecule agonists, cell-based qHTS assay: qHTS cell viability counter screen (AID 1963581); also: nearly all actives have a fitted effect of over 45% in size
In short: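 In the same plates used for the p53 bla reporter, HCT-116 cells given compounds for 16 h at 37 C received CellTiter-Glo; luminescence was recorded 30 min later at room temperature.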

[9] = target: 5-hydroxytryptamine receptor 2A (Homo sapiens) (UniProt P28223); assay: 5-hydroxytryptamine receptor 2A (HTR2A) small molecule antagonists, cell-based qHTS assay (AID 1963586); also: nearly all actives have a fitted effect of over 45% in size
In short: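 Antagonist-mode intracellular calcium assay: DOI (4 nM) added after 5 min compound pre-incubation at room temperature to dye-loaded HTR2A-CHO cells. Fluorescence followed for 3 min, sampled every second.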

[10] = target: 5-hydroxytryptamine receptor 2A (Homo sapiens) (UniProt P28223); assay: 5-hydroxytryptamine receptor 2A (HTR2A) small molecule agonists, cell-based qHTS assay (AID 1963587); also: nearly all actives have a fitted effect of over 30% in size
In short: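 CHO cells stably expressing human HTR2A, plated 18 h, loaded with calcium dye 1 h at 37 C. Agonist mode: compounds added and intracellular calcium fluorescence recorded kinetically for 2 min at 1 sec intervals.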

[11] = target: Muscarinic acetylcholine receptor M1 (Homo sapiens) (UniProt P11229); assay: Cholinergic receptor muscarinic 1 (CHRM1) small molecule antagonists, cell-based qHTS assay (AID 1963588); also: nearly all actives have a fitted effect of over 40% in size
In short: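 CHRM1-CHO calcium-flux assay, antagonist mode. Cells were seeded 18 h, dye-loaded 1 h at 37 C and given compound for 5 min at RT, then acetylcholine was added at 50nM. FDSS fluorescence was read 3 min; 15 concentrations, three runs.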

[12] = target: Muscarinic acetylcholine receptor M1 (Homo sapiens) (UniProt P11229); assay: Cholinergic receptor muscarinic 1 (CHRM1) small molecule agonists, cell-based qHTS assay (AID 1963589); also: nearly all actives have a fitted effect of over 35% in size
In short: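 Each compound was tested at 15 concentrations across three independent runs on dye-loaded CHO cells stably expressing human CHRM1, reading intracellular calcium fluorescence kinetically at 1 sec intervals.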

[13] = cAMP Responsive Elements (CRE) small molecule agonists, cell-based qHTS assay (AID 1963590)
In short: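 Cell line: CRE-bla HEK 293T; medium DMEM/10% dialyzed FBS/0.1 mM NEAA/1 mM pyruvate/25 mM HEPES; 3 h compound exposure; beta-lactamase FRET readout after 2 h substrate loading at RT.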

[14] = cAMP Responsive Elements (CRE) small molecule antagonists, cell-based qHTS assay (AID 1963591; active = well fitted inhibition curve with a large enough effect in the signal ratio in the repeat runs, not every such curve was filed as active; the % refers to the signal ratio)
In short: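 Inhibition of NKH477-driven (0.25 uM final) CRE-beta-lactamase signal in HEK293T cells, 3 h compound exposure at 37 °C, detected by FRET substrate fluorescence.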

[15] = target: Beta-2 adrenergic receptor (Homo sapiens) (UniProt P07550); assay: Adrenergic beta2 receptor (ADRB2) small molecule antagonists, cell-based qHTS assay (AID 1963592); also: series mostly up to about 92 µM; nearly all actives have a fitted effect of over 50% in size
In short: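 Cells (CHO, stable ADRB2 overexpression) incubated 18-20hr at 37C; compounds added from DMSO; agonist mix (1nM isoproterenol, 100uM IBMX, 25uM Ro-20-1724) added; 0.5hr RT; d2-cAMP and anti-cAMP-cryptate added; 1hr RT; 665/615 nm read.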

[16] = target: Beta-2 adrenergic receptor (Homo sapiens) (UniProt P07550); assay: Adrenergic beta2 receptor (ADRB2) small molecule agonists, cell-based qHTS assay (AID 1963593);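 also: CHO cells stably overexpressing human ADRB2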
In short: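 CHO cells stably over-expressing ADRB2 were plated overnight at 37C, then dosed with compounds plus a stimulation mix containing 100uM IBMX and 25uM Ro-20-1724 for 0.5hr at room temperature. cAMP was measured by HTRF competition, 1hr.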

[17] = target: D(2) dopamine receptor (Homo sapiens) (UniProt P14416); assay: Dopamine D2 receptor (DRD2) small molecule agonists, cell-based qHTS assay (AID 1963594); also: nearly all actives have a fitted effect of over 35% in size
In short: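 HEK293 cells stably expressing human DRD2, pre-treated with PDE inhibitor Ro20-1724 (0.1 mM final) and compound 10 min at room temperature, then stimulated with NKH477 (200nM […]) for 30 min. cAMP read by HTRF (665/620 nm).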

[18] = target: D(2) dopamine receptor (Homo sapiens) (UniProt P14416); assay: Dopamine D2 receptor (DRD2) small molecule antagonists, cell-based qHTS assay (AID 1963595; active = well fitted inhibition curve with a large enough effect in the signal ratio in the repeat runs, with a control signal flat; the % refers to the signal ratio)
In short: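 In this cell-based antagonist screen, compounds act for 10 min at room temperature before a 30 min challenge with 12 nM quinpirole and 200 nM NKH477. cAMP is quantified by HTRF competition in DRD2-HEK293 cells containing 0.1 mM Ro20-1724.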

[19] = p53 small molecule agonists, cell-based qHTS assay with rat liver microsomes (AID 1963578)
In short: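 Agonist mode in p53RE-bla reporter cells, with compounds co-incubated 16 h at 37 C alongside 0.5 mg/mL rat liver microsomes and 0.5 mg/mL NADPH (final), followed by a 2 h LiveBLAzer detection step.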

[20] = p53 small molecule agonists, cell-based qHTS assay (AID 1963582; active = well fitted activation curve with a large enough effect in the signal ratio in the repeat runs, not every such curve was filed as active; the % refers to the signal ratio)
In short: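 Compounds are pin-transferred in DMSO onto p53RE-bla cells and incubated 16 h at 37 C. The B/G FRET beta-lactamase substrate is then applied for 2 h at RT and fluorescence recorded.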

Measured: Potency

Chain of Gonadotropin-releasing hormone receptor (Homo sapiens) (P30968 whole entry, looked up): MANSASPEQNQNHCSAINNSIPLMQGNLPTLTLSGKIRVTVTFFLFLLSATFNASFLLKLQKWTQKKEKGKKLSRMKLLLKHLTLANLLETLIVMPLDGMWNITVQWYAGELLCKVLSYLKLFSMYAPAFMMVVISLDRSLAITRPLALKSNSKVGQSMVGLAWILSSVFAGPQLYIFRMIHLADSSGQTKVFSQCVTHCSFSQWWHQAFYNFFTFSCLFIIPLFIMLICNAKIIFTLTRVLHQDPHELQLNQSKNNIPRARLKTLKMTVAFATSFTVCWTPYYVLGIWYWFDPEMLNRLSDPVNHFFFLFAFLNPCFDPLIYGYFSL
Chain of KiSS-1 receptor (Homo sapiens) (Q969F8 whole entry, looked up): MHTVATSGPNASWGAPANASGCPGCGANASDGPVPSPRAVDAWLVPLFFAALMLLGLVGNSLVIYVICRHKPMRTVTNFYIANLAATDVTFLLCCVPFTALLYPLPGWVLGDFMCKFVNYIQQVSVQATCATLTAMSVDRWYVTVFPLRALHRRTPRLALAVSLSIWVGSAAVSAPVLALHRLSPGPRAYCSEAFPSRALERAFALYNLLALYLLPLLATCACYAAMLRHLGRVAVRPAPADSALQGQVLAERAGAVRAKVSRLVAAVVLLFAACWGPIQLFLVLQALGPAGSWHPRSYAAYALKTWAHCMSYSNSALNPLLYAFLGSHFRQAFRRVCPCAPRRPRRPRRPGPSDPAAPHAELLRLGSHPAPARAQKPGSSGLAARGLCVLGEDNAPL
Chain of Muscarinic acetylcholine receptor M1 (Homo sapiens) (P11229 whole entry, looked up): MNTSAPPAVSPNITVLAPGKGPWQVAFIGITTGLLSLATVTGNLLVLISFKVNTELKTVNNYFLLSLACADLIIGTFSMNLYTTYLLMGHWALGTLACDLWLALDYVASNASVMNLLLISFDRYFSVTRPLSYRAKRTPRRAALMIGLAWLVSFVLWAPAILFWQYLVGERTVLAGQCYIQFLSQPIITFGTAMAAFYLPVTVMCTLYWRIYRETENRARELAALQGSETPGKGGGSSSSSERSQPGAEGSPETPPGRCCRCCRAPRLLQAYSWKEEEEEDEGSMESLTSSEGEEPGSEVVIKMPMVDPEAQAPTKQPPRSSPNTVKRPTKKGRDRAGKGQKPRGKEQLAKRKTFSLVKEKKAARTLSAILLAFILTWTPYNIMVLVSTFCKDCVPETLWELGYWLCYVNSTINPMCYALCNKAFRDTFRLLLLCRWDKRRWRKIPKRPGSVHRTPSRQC
Chain of D(2) dopamine receptor (Homo sapiens) (P14416 whole entry, looked up): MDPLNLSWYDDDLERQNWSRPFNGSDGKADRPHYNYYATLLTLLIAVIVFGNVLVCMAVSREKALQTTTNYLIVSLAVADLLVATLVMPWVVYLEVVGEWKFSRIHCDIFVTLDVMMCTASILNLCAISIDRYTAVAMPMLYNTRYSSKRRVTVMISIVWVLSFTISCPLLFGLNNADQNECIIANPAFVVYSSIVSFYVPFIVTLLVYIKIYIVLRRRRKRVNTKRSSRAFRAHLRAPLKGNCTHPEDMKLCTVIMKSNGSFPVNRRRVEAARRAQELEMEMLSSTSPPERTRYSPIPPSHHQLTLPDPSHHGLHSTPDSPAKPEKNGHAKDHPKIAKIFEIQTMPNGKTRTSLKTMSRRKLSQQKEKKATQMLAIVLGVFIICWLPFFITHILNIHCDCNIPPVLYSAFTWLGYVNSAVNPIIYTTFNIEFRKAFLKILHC
Chain of Beta-2 adrenergic receptor (Homo sapiens) (P07550 whole entry, looked up): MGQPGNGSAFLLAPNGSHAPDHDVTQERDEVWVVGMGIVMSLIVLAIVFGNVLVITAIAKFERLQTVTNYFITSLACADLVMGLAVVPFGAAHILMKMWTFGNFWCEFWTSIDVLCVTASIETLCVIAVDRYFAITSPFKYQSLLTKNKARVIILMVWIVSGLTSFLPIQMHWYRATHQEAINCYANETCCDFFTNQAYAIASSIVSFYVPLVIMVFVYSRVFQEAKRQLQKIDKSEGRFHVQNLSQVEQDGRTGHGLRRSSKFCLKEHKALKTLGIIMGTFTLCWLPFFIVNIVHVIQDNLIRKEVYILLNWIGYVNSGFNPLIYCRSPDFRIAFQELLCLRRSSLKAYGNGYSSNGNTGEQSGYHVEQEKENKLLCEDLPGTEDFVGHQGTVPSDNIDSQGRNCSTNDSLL
Chain of 5-hydroxytryptamine receptor 2A (Homo sapiens) (P28223 whole entry, looked up): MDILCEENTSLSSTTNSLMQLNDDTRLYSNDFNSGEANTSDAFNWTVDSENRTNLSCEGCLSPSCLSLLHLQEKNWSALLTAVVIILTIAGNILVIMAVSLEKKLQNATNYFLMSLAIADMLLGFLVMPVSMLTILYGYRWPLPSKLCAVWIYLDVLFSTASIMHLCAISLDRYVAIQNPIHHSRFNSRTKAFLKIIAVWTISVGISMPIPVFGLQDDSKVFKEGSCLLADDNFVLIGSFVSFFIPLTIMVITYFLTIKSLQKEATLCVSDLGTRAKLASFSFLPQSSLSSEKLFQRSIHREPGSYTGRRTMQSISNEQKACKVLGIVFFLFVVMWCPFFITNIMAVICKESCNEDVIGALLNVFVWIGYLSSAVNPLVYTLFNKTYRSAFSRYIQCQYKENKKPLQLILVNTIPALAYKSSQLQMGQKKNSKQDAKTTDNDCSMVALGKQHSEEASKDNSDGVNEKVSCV

Clc1sc(Cl)c(Cl)c1Cl
not listed: [19] | [20]
inactive: all other assays above

O=C(NN1CCCC1)NS(=O)(=O)c1ccc(Cl)cc1
not listed: [18] | [19] | [20]
inactive: all other assays above

CCOC(=O)C(F)(F)F
not listed: [18] | [19] | [20]
inactive: all other assays above

O=c1[nH]sc2ccccc12
active: [1] 24.3 µM | [2] 12.2 µM
not listed: [6] | [7] | [10] | [13] | [14] | [15] | [17]
inactive: all other assays above

CCCCC(CC)COC(=O)COc1cc(Cl)c(Cl)cc1Cl (centres undefined)
not listed: [19] | [20]
inactive: all other assays above

COC(Cc1ccccc1)OC
not listed: [19] | [20]
inactive: all other assays above

N#Cc1ccccc1C#N
not listed: [19] | [20]
inactive: all other assays above
